Molecules are shown by their SMILES. Structures can show the parent of a compound that is named as a salt.

This test relates to Saccharomyces cerevisiae. Briefly: fraction of cells in G1 phase (DNA content, flow cytometry); higher = more cells with unreplicated DNA (G1 delay). To be noted: temperature: 30 C; YPD; JTY2953 pdr5 snq2 (sensitized); drug added to: cultures diluted from stationary phase; 6-7 h. In outline: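 For the G1 fraction, the Dean-Jett-Fox G1 peak area was divided by the sum of the G1 and G2/M areas. S. cerevisiae in YPD at 30°C received library drugs and was fixed 6–7 h later for sensitized JTY2953 (diluted 1∶200 from overnight, final 20 µg/ml), 6 h later for dividing JTY2953, or 4.33 h later for BY4741. Fixed cells were stained with SYTOX Green and 10,000 events recorded by flow cytometry.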
For `COc1ccc2c(c1)c(CC(=O)O)c(C)n2C(=O)c1ccc(Cl)cc1` [Indomethacin] (55.8977 µM), the “fraction of cells in G1 phase” value worked out at 0.519.

Take `Nc1ccn([C@H]2CC[C@@H](CO)O2)c(=O)n1` [2',3' - dideoxycytidine] (94.687 µM): the “fraction of cells in G1 phase” value turned out to be 0.474.

Regarding `N[C@@H](Cc1cc(I)c(Oc2cc(I)c(O)c(I)c2)c(I)c1)C(=O)O` (25.7441 µM), the “fraction of cells in G1 phase” value worked out at 0.486.

For `CCOC(=O)C1=C(C)NC(C)=C(C(=O)OCC)C1c1ccccc1/C=C/C(=O)OC(C)(C)C` [Lacidipine] (43.9024 µM), the “fraction of cells in G1 phase” value was found to be 0.516.

`Cc1c(C)c2c(c(C)c1O)CCC(C)(COc1ccc(CC3SC(=O)NC3=O)cc1)O2` (centres undefined) [Troglitazone] (45.2949 µM): the “fraction of cells in G1 phase” value came to 0.591.

With `CCC[C@@H]1C[C@@H](C(=O)N[C@@H]([C@H]2O[C@H](SC)[C@H](O)[C@@H](O)[C@H]2O)[C@@H](C)O)N(C)C1` [Lincomycin] (49.195 µM), the “fraction of cells in G1 phase” value is 0.539.

For the molecule `CCOC(=O)/C=C(C)/C=C/C=C(C)/C=C/c1c(C)cc(OC)c(C)c1C` [Etretinate] (56.4185 µM), the “fraction of cells in G1 phase” value stood at 0.557.

In the case of `CCN(CC)CCCC(C)Nc1ccnc2cc(Cl)ccc12` (centres undefined) [Chloroquine phosphate] (62.5232 µM), the “fraction of cells in G1 phase” value came to 0.469.

`CC(C)C[C@H](NC(=O)[C@@H](Cc1c[nH]c2ccccc12)NC(=O)[C@H](Cc1ccc(O)cc1)NC(=O)[C@H](CO)NC(=O)[C@H](Cc1c[nH]c2ccccc12)NC(=O)[C@H](Cc1c[nH]cn1)NC(=O)[C@@H]1CCC(=O)N1)C(=O)N[C@@H](CCCNC(=N)N)C(=O)N1CCC[C@H]1C(=O)NCC(N)=O` [Triptorelin] (15.2499 µM): the “fraction of cells in G1 phase” value was 0.468.

`C[C@H]1[C@H](OC(=O)CCC(=O)O)O[C@@H]2O[C@@]3(C)CC[C@H]4[C@H](C)CC[C@@H]1[C@@]24OO3` [Artesunate] (52.025 µM): the “fraction of cells in G1 phase” value stood at 0.556.

Take `CCCCC(C)(O)C/C=C/[C@H]1[C@H](O)CC(=O)[C@@H]1CCCCCCC(=O)OC` (mixture of isomers) [Misoprostol] (52.2814 µM): the “fraction of cells in G1 phase” value stood at 0.499.

As to `CCOC(=O)C(C)(C)Oc1ccc(Cl)cc1` [Clofibrate] (82.4047 µM), the “fraction of cells in G1 phase” value worked out at 0.552.

Take `CCCN[C@H]1CCc2nc(N)sc2C1` [Pramipexole] (94.6382 µM): the “fraction of cells in G1 phase” value came to 0.48.

As to `O=C1C(=O)c2ccccc2C(O)=C1C1CCC(c2ccc(Cl)cc2)CC1` (centres undefined) [Atovaquone] (54.5185 µM), the “fraction of cells in G1 phase” value worked out at 0.493.

`COC(=O)C1=C(C)NC(C)=C(C(=O)OC)C1c1ccccc1[N+](=O)[O-]` [Nifedipine] (57.7463 µM): the “fraction of cells in G1 phase” value is 0.551.

As to `CC[C@H](C)C(=O)O[C@H]1CCC=C2C=C[C@H](C)[C@H](CC[C@@H]3C[C@@H](O)CC(=O)O3)[C@H]21` [Mevastatin] (51.2132 µM), the “fraction of cells in G1 phase” value is 0.502.

Consider `CC(Oc1c(Cl)cccc1Cl)C1=NCCN1` (centres undefined) [Lofexidine] (77.1792 µM), for which the “fraction of cells in G1 phase” value came to 0.483.

In the case of `CO[C@H]1/C=C/O[C@@]2(C)Oc3c(C)c(O)c4c(O)c(cc(O)c4c3C2=O)NC(=O)/C(C)=C\C=C\[C@H](C)[C@H](O)[C@@H](C)[C@@H](O)[C@@H](C)[C@H](OC(C)=O)[C@@H]1C` [Rifamycin sv] (28.7035 µM), the “fraction of cells in G1 phase” value amounted to 0.477.

With `COc1cc(-c2ccc(=O)[nH]n2)ccc1OC(F)F` [Zardaverine] (74.5651 µM), the “fraction of cells in G1 phase” value amounted to 0.566.

Turning to `C[C@@](Cc1ccc(O)c(O)c1)(NN)C(=O)O` [Carbidopa] (88.404 µM), the “fraction of cells in G1 phase” value was found to be 0.482.

In the case of `COc1cccc2c1C(=O)c1c(O)c3c(c(O)c1C2=O)C[C@@](O)(C(C)=O)C[C@@H]3O[C@H]1C[C@H](N)[C@H](O)[C@H](C)O1` [Daunorubicin HCl] (37.9123 µM), the “fraction of cells in G1 phase” value came out at 0.596.

Turning to `CN[C@@H]1[C@@H](O[C@H]2O[C@H](CO)[C@@H](N)[C@H](O)[C@H]2O)OC2C[C@@H](N)[C@@H](O[C@H]3[C@H](O)[C@@H](O)[C@H](N)C[C@@H]3N)OC2[C@@H]1O` (some centres undefined) [Apramycin] (37.0653 µM), the “fraction of cells in G1 phase” value turned out to be 0.449.

Regarding `CN(C)/N=N/c1[nH]cnc1C(N)=O` [Dacarbazine] (109.778 µM), the “fraction of cells in G1 phase” value was 0.47.

`CCN1CCN(C(=O)N[C@@H](C(=O)N[C@@H]2C(=O)N3C(C(=O)O)=C(CSc4nnnn4C)CS[C@H]23)c2ccc(O)cc2)C(=O)C1=O` [Cefoperazone acid] (30.9752 µM): the “fraction of cells in G1 phase” value came out at 0.487.

For the molecule `C=CC[N+]1([C@H]2C[C@H]3[C@@H]4CC[C@H]5C[C@H](O)[C@@H](N6CCOCC6)C[C@]5(C)[C@H]4CC[C@]3(C)[C@H]2OC(C)=O)CCCC1` [Rocuronium bromide] (37.7508 µM), the “fraction of cells in G1 phase” value worked out at 0.479.

As to `Nc1ccc(S(=O)(=O)Nc2ncccn2)cc1` [Sulfadiazine] (79.9102 µM), the “fraction of cells in G1 phase” value worked out at 0.521.

As to `CC(=O)O[C@]1(C(C)=O)CC[C@H]2[C@@H]3C=C(Cl)C4=CC(=O)[C@@H]5C[C@@H]5[C@]4(C)[C@H]3CC[C@@]21C` [Cyproterone acetate] (47.9675 µM), the “fraction of cells in G1 phase” value stood at 0.597.

`CN(Cc1cc(Br)cc(Br)c1N)C1CCCCC1` [Bromhexine HCl] (53.1721 µM): the “fraction of cells in G1 phase” value was found to be 0.466.

For the molecule `Cc1c(Cl)cccc1Nc1ccccc1C(=O)O` [Tolfenamic acid] (76.4204 µM), the “fraction of cells in G1 phase” value stood at 0.53.

Turning to `CN(C)C(=N)NC(=N)N` [Metformin] (154.84 µM), the “fraction of cells in G1 phase” value stood at 0.516.

In the case of `CCCCc1ncc(/C=C(\Cc2cccs2)C(=O)O)n1Cc1ccc(C(=O)O)cc1` [Eprosartan] (47.1117 µM), the “fraction of cells in G1 phase” value was determined as 0.493.

Consider `C[C@]12C=CC(=O)C=C1CC[C@@H]1[C@@H]2[C@@H](O)C[C@@]2(C)[C@H]1CC[C@]2(O)C(=O)CO` [Prednisolone] (55.4855 µM), for which the “fraction of cells in G1 phase” value came to 0.466.

With `CC[C@]1(O)C[C@H]2CN(CCc3c([nH]c4ccccc34)[C@@](C(=O)OC)(c3cc4c(cc3OC)N(C=O)[C@H]3[C@@](O)(C(=O)OC)[C@H](OC(C)=O)[C@]5(CC)C=CCN6CC[C@]43[C@@H]65)C2)C1` [Vincristine sulfate] (24.243 µM), the “fraction of cells in G1 phase” value was found to be 0.481.

Consider `N=C(N)NC(=O)c1nc(Cl)c(N)nc1N` [Amiloride] (75.1597 µM), for which the “fraction of cells in G1 phase” value was 0.516.

As to `N=C(N)c1ccc(OCCCCCOc2ccc(C(=N)N)cc2)cc1` [Pentamidine] (58.7494 µM), the “fraction of cells in G1 phase” value turned out to be 0.521.

With `CCCSc1ccc2[nH]c(NC(=O)OC)nc2c1` [Albendazole] (75.3761 µM), the “fraction of cells in G1 phase” value is 0.475.

As for `CN1C2CCCC1CC(NC(=O)c1nn(C)c3ccccc13)C2` (centres undefined) [Granisetron] (64.0168 µM), the “fraction of cells in G1 phase” value stood at 0.486.

With `CCn1cc(C(=O)O)c(=O)c2cc(F)c(N3CCNCC3)cc21` [Norfloxacin] (62.6295 µM), the “fraction of cells in G1 phase” value was 0.455.

On to `CC(C)NNC(=O)c1ccncc1` [Iproniazid] (111.593 µM), for which the “fraction of cells in G1 phase” value was 0.47.
